# High-throughput results: PubChem BioAssay, National Center for Advancing Translational Sciences (NCATS)
# Hits are enriched below; roughly 3.8% of the tested compounds scored in any of these assays.
# TGFb inhibitor = inhibitors of TGF-b signaling | HepG2 CAGA-GFP TGF-b/SMAD3 reporter, GFP fluorescence, 18 h; TGF-beta stimulated, 500 pg/mL final | Potency, µM (doses to about 46.1 µM), for inactives: at the top dose activity, negative = inhibition, actives largely listed as inhibitors | hit rate 1.2% among 410,000; note: % is set by controls: 0 for no effect and ±100 for the full control effect; nearly all actives have a fitted effect of over 65% in size
#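 HEPG2 CAGA-GFP reporter cells (1000/well, DMEM with 1% FBS) received compounds, then recombinant TGF-beta at 500 pg/mL final for 18 hours at 37 degrees C. Per-cell GFP summed per well was normalised to unstimulated and stimulated DMSO controls before curve fitting.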
# ATXN2 expr inh = inhibitors of ATXN2 expression; hit rate 0.72% among 360,000; Potency, µM (highest dose often 57 µM), without a hit: at the highest dose activity change, negative = inhibition, actives largely listed as inhibitors; HEK-293 ATXN2-luciferase reporter, luminescence, 24 h; note: % is set by controls: 0 for no effect and ±100 for the full control effect; nearly all actives have a fitted effect of over 55% in size
#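 ATXN2-luciferase reporter cells (luciferase flanked by upstream and downstream ATXN2 gene portions) were treated 24 h at 37 °C with compounds at up to 57 uM. SteadyGlo luminescence gave expression; GF-AFC fluorescence gave viability.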
# HepG2 tox = counter-screen for TGF-b inhibitors: cytotoxicity in HepG2 cells | hit rate 0.76% among 410,000 | AID 588856 | HepG2 CAGA-GFP viability, ATP luminescence, 18 h | Potency, µM (doses to about 46.1 µM), for inactives: top-dose activity change, negative = cytotoxicity, usual class: cytotoxic
#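 HepG2 CAGA-GFP cells (1000/well, DMEM with 1% FBS) received compound, then TGF-beta at 500 pg/mL final, and were incubated 18 hours at 37 degrees C. Viability was read by CellTiter-Glo luminescence. Media-only wells were set as complete cell-killing and DMSO as no toxicity.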
# A549 viability = kills or reduces viability of A549 cells in Nrf2 counter-screen; AID 504648; Potency, µM (top dose mostly 46 µM), for the others: at the top dose activity change, negative = cytotoxicity, usual class: inhibitors; hit rate 0.16% among 390,000; A549 ARE-Fluc cells, CellTiter-Fluor viability, 18-24 h; note: % is set by controls: 0 for no effect and ±100 for the full control effect
#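 A549 ARE-Fluc cells in 5% FBS OPTI-MEM, 5000 cells/well, rested 2 h then exposed to compounds in concentration-response for 18-24 h at 37 °C. Viability by CellTiter-Fluor fluorescence (Ex 405/Em 525) after 30 min; luciferase luminescence (BugLite, 15 min, RT) read afterwards.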
# S2 tox = reduces viability in counter-screen for ATXN expression inhibitors; hit rate 0.49% among 400,000; Potency, µM (top dose mostly 56.7 µM), hits mostly cytotoxic; S2 cells (HEK-293 line with an ATXN2-luciferase reporter) viability, CellTiter-Fluor protease fluorescence, 24 h; note: nearly all actives have a fitted effect of over 40% in size
# Nrf2 block = blocks Nrf2 signaling; A549 ARE-Fluc reporter, luciferase luminescence, 18-24 h; Potency, µM (top dose mostly 46 µM), without a hit: at the top dose activity change, negative = inhibition, actives largely listed as inhibitors; hit rate 2.1% among 360,000; note: % is set by controls: 0 for no effect and ±100 for the full control effect; nearly all actives have a fitted effect of over 60% in size
#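 In this cell-based qHTS, ARE-driven firefly luciferase in A549 cells reports Nrf2 activity; the luminescent signal after BugLite lysis is the measured value, with a prior CellTiter-Fluor read for cell health.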
# Starred values were filed as active, the others as inactive; i = inactive; ? = inconclusive; nt = no result given; [ ] = remark or other dose. Calls come from the whole dose curve; as a rule, active = well fitted curve in the direction sought with a large enough effect; inconclusive = small, poorly fitted or top-dose-only effect, or another doubt; inactive = no such curve, though single readings can be large; an effect the other way counts as inactive or inconclusive. Potency is the fitted concentration of half-maximal effect.
SMILES,TGFb inhibitor,ATXN2 expr inh,HepG2 tox,A549 viability,S2 tox,Nrf2 block
Cc1cccc(N(C(=O)c2snc(C(N)=O)c2N)C(C(=O)NCc2ccccc2)c2ccncc2)c1 (stereo unspecified),?,?,-68%,-15%,?,23µM*
COc1cc(OC)c2c(-c3ccccc3)cc(=O)oc2c1C(CCN1CCCCC1)c1ccc2c(c1)OCO2 (stereo unspecified),?,-17%,-26%,-2%,?,11%
COc1cccc2c(=O)cc(C)n(CC(=O)Nc3ccc(C)c(C)c3)c12,-5%,-13%,-40%,-9%,i,?
CCOC(=O)CNC(=O)CSc1nc(Cc2ccccc2)nc2ccccc12,?,14%,-24%,-7%,i,?
O=C(Nc1cccc2c1CCCC2)c1cc([N+](=O)[O-])ccc1Cl,?,25µM*,-46%,-12%,i,?
CCOC(=O)C1(Cc2ccccc2C)CCCN(C(=O)CCn2nccc2C)C1 (stereo unspecified),-7%,-20%,-5%,-7%,i,-7%
O=C(Nc1cccc(F)c1)C1CCCN(C(=O)c2ccc(Cl)cc2)C1 (stereo unspecified),?,-18%,-21%,-11%,i,7.3µM*
COc1ccc2ccccc2c1-c1sc(Nc2ccccc2)n[n+]1-c1ccc(F)cc1,?,28µM*,11µM*,-22%,28µM*,11%
COc1ccc(CCNC(=O)[C@H](C)N2C(=O)N3CCc4c([nH]c5ccccc45)[C@@]3(C)C2=O)cc1,-16%,-19%,-42%,-12%,i,15µM*
Nc1ccc(-c2nnnn2-c2ccc(N)cc2)cc1,20%,0%,0%,-5%,i,7%
COc1ccccc1CNc1nc(NCc2ccccc2OC)c2sccc2n1,?,?,-52%,nt,?,nt
CCOC(=O)c1c(CN2CCCCC2)n(C)c2cc(Br)c(O)cc12,-7%,-24%,-21%,-8%,i,-2%
Cc1ccc(SCC(=O)OC(C)C(=O)NCc2ccccc2)cc1 (stereo unspecified),?,-9%,-56%,0%,?,?
COc1cc(O)ccc1/C=N/NC(=O)c1ccc([N+](=O)[O-])cc1,-2%,-9%,-2%,5%,i,2%
O=C(NCc1cccnc1)c1ccc(S(=O)(=O)N2CCCCC2)cc1,-7%,3%,-18%,0%[1.84 µM],i,?
COc1ccc(NC(=O)c2ccc3[nH]c(C)cc(=O)c3c2)cc1,14%,0%,3%,1%,i,?
COc1cc(C2CC(=O)Nc3cc4c(cc32)OCO4)cc(OC)c1O (stereo unspecified),-20%,-25%,-36%,2%,i,24%
CC(C)[C@H]1c2ccc(F)cc2CC[C@@]1(CCN(C)CCCc1nc2ccccc2[nH]1)OC(=O)C1CC1,11µM*,nt,-109%,nt,nt,nt
CC1CCCC(C)N1CCCNC(=O)c1cc2c(s1)-c1ccccc1OC2 (stereo unspecified),?,?,14µM*,15%,i,13%
COc1ccc2ccc3c(c2c1)N=CC1(O3)N(C)c2ccccc2C1(C)C (stereo unspecified),7.9µM*,-9%,-48%,4%,i,?
CC(C)C[C@H]1CNC(=S)N1C[C@H]1CCCN1C[C@H](Cc1ccccc1)N1C[C@H](Cc2ccc(O)cc2)N(CC2CCCCC2)C1=S,11µM*,?,-38%,nt,?,nt
Cc1ccc(C)c(NS(=O)(=O)c2ccc3c(c2)Cc2cc(S(=O)(=O)Nc4cc(C)ccc4C)ccc2-3)c1,-13%,-32%,-33%,-30%,i,13µM*
O=C(COc1ccc([N+](=O)[O-])cc1)N1CCN(c2nnc(-c3ccccc3)c3ccccc23)CC1,-8%,nt,1%,-10%,i,23µM*
O=C(NNC(=O)c1ccco1)c1cccc([N+](=O)[O-])c1,-6%,1%,4%,-6%,i,2%
c1cnc2ccc(C(c3nnnn3C3CCCC3)N3CCN4CCCC4C3)cc2c1 (stereo unspecified),24%,6%,-17%,24%,i,18%
SMILES,TGFb inhibitor,ATXN2 expr inh,HepG2 tox,A549 viability,S2 tox,Nrf2 block
C[C@H](CO)N1C[C@H](C)[C@@H](CN(C)S(=O)(=O)c2ccccc2)Oc2c(NC(=O)NC3CCCCC3)cccc2C1=O,0%,-17%,-4%,-6%,?,2%
COc1ccccc1CNc1nc(Nc2ccccc2-n2cccn2)c2sccc2n1,?,0%,-33%,nt,16µM*,nt
O=S(=O)(c1ccc(NC(=S)NCc2cccnc2)cc1)N1CCCCC1,?,nt,-22%,-22%,?,23µM*
CC(=O)N1c2ccc(S(=O)(=O)N3CCC(C(=O)Nc4ccccn4)CC3)cc2CC1C (stereo unspecified),-1%,-23%,-9%,-6%,i,18µM*
CC1CCc2c(nc3nc[nH]n3c2=O)C1 (stereo unspecified),6%,-11%,-25%,-5%,i,23%
Cc1ccc(S(=O)(=O)Nc2ccc(C(OC(=O)c3ccccc3[N+](=O)[O-])(C(F)(F)F)C(F)(F)F)cc2)cc1,10µM*,-3%,10µM*,?,i,?
Cc1ccc2[nH]c(C)c(/C=N/Nc3nc4ccccc4s3)c2c1,11µM*,-20%,-41%,?,i,?
COc1ccccc1Nc1c2c(nc3ccccc13)CCC2,18µM*,?,-27%,0%,?,-10%
COc1cc(-c2nc3ccc4ccccc4c3c3c2CCC3)cc(OC)c1O,11µM*,?,-98%,2%,?,4%
CCOc1ccc(OCCNC(=O)C(NC(=O)c2c(F)cccc2F)C(C)C)cc1 (stereo unspecified),0%,-2%,-3%,0%,i,14%
COc1ccc(OC)c(Nc2nc3nonc3nc2N2CCCC(C)C2)c1 (stereo unspecified),-2%,3%,-12%,4%,i,-8%
O=C(CSc1c2c(nc3cc(Cl)ccc13)CCCC2)NCc1ccccc1Cl,?,nt,-28%,?,nt,?
